Screening results: PubChem, several laboratories
LGR2 antag: blocks bursicon-induced cAMP signaling via Drosophila LGR2; HEK293 LGR2, CRE-luciferase, bursicon-stimulated, 4 h; 380,000 tested, 0.35% active; inhibition, % at 9.99 µM; AID 720647;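 active = drop in luminescence signal, shown as inhibition above about 50% in the replicate tests, limit read from the data, passing the limit was not always enough; inconclusive = probably only some replicates passing the limit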;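 also: agonist challenge used bursicon conditioned medium at about half maximal strength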
TROY NFkB inh: inhibitors of TROY-dependent NF-kB signaling. Q293 LMP1-TROYcd NF-kB luciferase reporter, 4 h. inhibition, % at 10 µM. 360,000 tested, 0.98% active;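 active = compounds whose plate-normalised and pattern-corrected inhibition of the luciferase reporter signal at the single screening dose is 50% or more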
EWS-Fli block: inhibitors of EWS/Fli oncoprotein transcriptional activity | A673 NR0B1-luciferase reporter, viability-normalised | 350,000 tested, 0.67% active | inhibition, % at 12.6 µM;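 active = mean inhibition of at least 50% after viability correction, with every replicate also passing that limit; inconclusive = mean reaches 50% but only one of two replicates passes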;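 also: firefly luciferase signal divided by Alamar Blue viability fluorescence both relative to DMSO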
LMP1 NFkB inh: inhibitors of Epstein-Barr LMP1-induced NF-kappaB reporter; LMP1-induced NF-kappaB luciferase reporter cells, luminescence; inhibition, % at 12.5 µM; 350,000 tested, 0.69% active; AID 504558; in the data active = inhibition above about 41%; inconclusive = no clear call, values can overlap the other calls;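 also: 0% = neutral control wells and 100% = reference inhibitor control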
TWEAK Fn14 block: inhibitors of TWEAK-Fn14 interaction signaling | AID 1159606 | TWEAK-stimulated Fn14 reporter cells, luciferase luminescence, 8 h | 360,000 tested, 2% active | inhibition, % at 10 µM; in the data active = inhibition above about 50%
PAX8 inh HTS: inhibitors of PAX8 transcriptional activity in RMG-I cells; RMG-I TPO-luciferase reporter, SteadyGlo, 24 h; inhibition, % at 12.6 µM; 360,000 tested, 1.2% active;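 active = mean replicate inhibition at least 60% with every replicate also reaching 60%; inconclusive = only one of the two criteria is met; inactive = mean below 60% and not all replicates reaching 60%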;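 also: luciferase light reporting Pax8 driven TPO promoter activity; plate controls were median of neutral control wells for no effect and mitoxantrone controls for full effect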
The depositor's hits bear a star; i = inactive; ? = inconclusive; . = no result shown; ! = a repeat was not active. This is a sample that favours compounds with a hit; in the whole collection about 3.2% have one here.

SMILES	LGR2 antag	TROY NFkB inh	EWS-Fli block	LMP1 NFkB inh	TWEAK Fn14 block	PAX8 inh HTS
O=C(NOCc1ccccc1)c1ccc(Cl)cc1Cl	82*	42	50	46*	82*	11
COc1ccc2c3c([nH]c2c1)[C@H](CO)N(C(=O)C1CCOCC1)CC31CCN(S(C)(=O)=O)CC1	2	.	-6	.	.	.
Cn1c(Oc2ccc(Cl)cc2)c(C=O)c2ccccc21	.	29	.	-3	64*	.
O=C(C[C@H]1CC[C@H]2[C@@H](COC[C@@H](O)CN2S(=O)(=O)c2ccccc2)O1)Nc1ccccc1	-5	.	6	.	.	-7
COC(=O)Cn1c(O)c(N=NC(=O)CNC(=O)c2ccc3c(c2)OCCO3)c2ccccc21	7	-22	.	-6	13	10
COCC(=O)N1[C@H](C#N)[C@@H](c2ccccc2-c2cccc(F)c2)[C@H]1CO	1	.	0	.	.	-29
COc1cc(NC(=O)c2cc3ccccc3cc2O)c(OC)cc1Cl	35	45	-10	9	67*	72*
CC(=O)c1ccc(NC(=S)Nc2cccc3cnccc23)cc1	12	34	-28	-4	60*	-23
CC(C)CC#Cc1ccc2c(c1)O[C@@H](CN(C)C(=O)Cc1ccccn1)[C@H](C)CN([C@@H](C)CO)S2(=O)=O	-2	.	21	.	.	.
Cc1ccc(NC(=O)C(C)N2C(=O)c3ccccc3C2=O)cc1S(=O)(=O)N1CCOCC1 (stereo not drawn)	12	64*	-9	-2	17	-6
N#CC(C#N)=C1C=CC=CN1/C(=C\c1ccco1)C(=O)c1ccccc1	100*	69*	78*	0	76*	122*
C[C@@H]1CN([C@@H](C)CO)C(=O)Cc2cc(NS(C)(=O)=O)ccc2O[C@H]1CN(C)Cc1ccc(Oc2ccccc2)cc1	1	.	i	.	.	39
O=C1CC(NC(=O)C(F)(F)F)=NN1c1ccccc1	-13	-35	-4	-8	-7	27
Fc1ccc(-n2nnnc2-c2cnc(-c3cccs3)nc2C(F)(F)F)cc1	.	59*	.	35	102*	.
OC(CSc1ccccc1Cl)CN1CCN(c2ccccc2F)CC1 (stereo not drawn)	-6	63*	.	0	32	.
CC(=O)c1cccc(N(C(=O)c2ccco2)C(C(=O)NC2CCCC2)c2cccs2)c1 (stereo not drawn)	5	12	9	-2	12	15
O=C(/C=C/c1cccc(F)c1)OCC(=O)N1CCCc2ccccc21	6	-23	-3	-3	7	-9
C[C@@H]1CN([C@H](C)CO)C(=O)c2cc(/C=C/c3ccccc3)cnc2O[C@@H]1CN(C)C(=O)C1CC1	-9	.	-14	.	.	74*
CN(c1ccccc1)c1ccc(/C=C(\C#N)c2nnc3n2CCCCC3)cc1[N+](=O)[O-]	31	-8	.	12	-40	-16
COc1ccc(S(=O)(=O)N2CCCCN3[C@@H](CO)[C@H](c4ccc(C#CC(C)C)cc4)[C@@H]3C2)cc1	10	.	27	.	.	74*
Cc1ccc2nc(-c3ccc(NC(=S)NC4CC(C)(C)NC(C)(C)C4)cc3)sc2c1	62*	-5	15	-78	27	91*
Cc1nn(-c2ccccc2)c(C)c1NC(=O)COc1ccc(C#N)cc1	17	-19	-7	5	24	14
O=C1CSC(=S)N1/N=C/c1ccc(O)c(O)c1O	.	-4	.	-3	78*	.
Cc1ccc(S(=O)(=O)N2CCN(C(=O)COC(=O)COc3ccc(Cl)c(C)c3)CC2)c(C)c1	7	-2	2	1	7	-3
CC1CCC(C(C)C)C(OC(=O)Cn2c(-c3ccc(F)cc3)[n+](C)c3ccccc32)C1 (stereo not drawn)	?	31	13	15	45	94*
SMILES	LGR2 antag	TROY NFkB inh	EWS-Fli block	LMP1 NFkB inh	TWEAK Fn14 block	PAX8 inh HTS
Cn1c(SCC(=O)c2ccc(F)cc2)nc2cccnc21	.	3	.	-3	61*	.
CC(C)c1nnc(NC(=O)c2sc3ccccc3c2Cl)s1	.	-26	.	-22	-20	.
C[C@H](CO)N1C[C@H](C)[C@@H](CN(C)C(=O)c2ccc3c(c2)OCO3)Oc2cc(C#Cc3ccccc3F)ccc2S1(=O)=O	17	.	25	.	.	79*
Cc1nc2ccc(NC(=O)c3cccs3)cc2c(=O)n1Cc1ccc(Cl)cc1	.	70*	.	-7	83*	.
O=C(Nc1ccc(C(F)(F)F)cc1)Nc1ccc2c(c1)[C@@H]1C[C@@H](CC(=O)N3CCc4ccccc4C3)O[C@H](CO)[C@@H]1O2	4	.	0	.	.	76*
COc1ccc(NC(=O)Nc2ccc3c(c2)CC(=O)N([C@H](C)CO)C[C@@H](C)[C@H](CN(C)Cc2ccc(C(=O)Nc4ccccc4N)cc2)O3)cc1	7	.	44	.	.	-22
O=C(C[C@@H]1C=C[C@@H](NC(=O)c2ccc3c(c2)OCO3)[C@@H](CO)O1)NCc1ccc(F)cc1	0	.	0	.	.	-4
CNC[C@@H]1OCCCC[C@H](C)Oc2ccc(NC(=O)c3ccccc3)cc2C(=O)N([C@H](C)CO)C[C@@H]1C	8	.	-4	.	.	-13
C=C1C(=O)OC2CC1C(OC(C)=O)CC(C)=CCCC(C)=CCCC2(C)O (stereo not drawn)	.	38	38	.	71*	.
C=CS(=O)(=O)N(Cc1ccccc1Br)[C@H](CO)Cc1ccccc1	24	14	-7	-21	51*	21
O=C(NCCc1cccc(Cl)c1)c1ccc(OC2CCN(Cc3ccccn3)CC2)cc1	10	73*	40	.	82*	-13
C[C@H](CO)N1C[C@H](C)[C@@H](CN(C)Cc2ccc(Cl)c(Cl)c2)OCCCC[C@H](C)Oc2ccc(NC(=O)NC3CCCCC3)cc2C1=O	22	.	19	.	.	1
COc1ccc(S(=O)(=O)Nc2ccc3c(c2)CC(=O)N([C@H](C)CO)C[C@@H](C)[C@H](CN(C)Cc2ccc(Oc4ccccc4)cc2)O3)cc1	-10	.	16	.	.	-5
CCOc1ccc(NC(=O)CN2CCN(C(=O)C3CCCO3)CC2)cc1 (stereo not drawn)	8	-4	.	0	93*	5
C[C@@H]1CCCCO[C@@H](CN(C)C(=O)NC2CCCCC2)[C@H](C)CN([C@@H](C)CO)C(=O)c2cc(NC(=O)Cc3ccccc3)ccc2O1	19	.	16	.	.	.
C[C@H]1CN([C@@H](C)CO)S(=O)(=O)c2ccc(C#Cc3ccccc3F)cc2O[C@H]1CN(C)C(=O)Cc1ccccc1	7	.	14	.	.	7
COC(=O)CSc1ccc2nnc(-c3ccc(OC)c(OC)c3)n2n1	14	5	22	-2	-48	8
CO[C@H]1CN(C)C(=O)c2cc(NS(=O)(=O)c3ccccc3)ccc2OC[C@@H](C)N(Cc2ccccn2)C[C@H]1C	0	.	-4	.	.	.
Cc1cccc(OCC(=O)Nc2ccc3c(c2)nc(CCN2CCN(c4ccccn4)CC2)n3C)c1	15	32	.	13	36	71*
CN1C(=O)c2cc(NC(=O)C3CCCC3)ccc2OC[C@H]2O[C@H](CC(=O)NCC(F)(F)F)CC[C@@H]21	-15	.	-2	.	.	1
O=C(Nc1ccccc1C(=O)NCc1ccco1)Nc1cccc2ccccc12	.	9	8	-7	33	61*
COCC(C)n1c(C)cc(C(=O)COC(=O)c2cc(=O)[nH]c3ccccc23)c1C (stereo not drawn)	3	83*	41	25	88*	-14
CCc1ccc(C(=O)Nc2ccc(OC)c(S(=O)(=O)N3CCOCC3)c2)cc1	5	4	3	-5	29	28
